In PubChem BioAssay (NCI):
About 83,000 compounds went through this panel and 20% of them were active in at least one assay; those are over-represented in the sample as a whole.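 How to read the values: 0–100, growth inhibition (40 = 60% inhibited); 0, no net growth; -100 to 0, cell death (-40 = 40% of starting cells died; -100 = all dead).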 A number with no mark means an inactive call. The source made the active and inactive calls. How the source made its calls: active means growth percent below 10; inactive means the rest.

Legend:
Experiment in all cases: NCI-60 one-dose screen, 48 h (100 = growth as untreated, 0 = no growth, -100 = all killed)
Conditions in all cases: 10 µM unless noted
NCI-H23 lung = system: NCI-H23 lung
NCI-H226 lung = system: NCI-H226 lung
NCI-H322M lung = system: NCI-H322M lung
HOP-62 NSCLC = system: HOP-62 NSCLC
NCI-H460 lung = system: NCI-H460 lung
HOP-92 NSCLC = system: HOP-92 NSCLC
NCI-H522 lung = system: NCI-H522 lung
A549/ATCC NSCLC = system: A549/ATCC NSCLC
786-0 renal = system: 786-0 renal
COLO 205 colon = system: COLO 205 colon
DU-145 prostate = system: DU-145 prostate
K-562 leukemia = system: K-562 leukemia
MALME-3M melanoma = system: MALME-3M melanoma
MDA-MB-231 breast = system: MDA-MB-231 breast
RXF 393 renal = system: RXF 393 renal
SF-268 CNS = system: SF-268 CNS
SF-295 CNS = system: SF-295 CNS
SF-539 CNS = system: SF-539 CNS
UACC-257 melanoma = system: UACC-257 melanoma
M14 melanoma = system: M14 melanoma

Compound	growth (NCI-H23 lung) [%]	growth (NCI-H226 lung) [%]	growth (NCI-H322M lung)	growth (HOP-62 NSCLC)	growth (NCI-H460 lung)	growth (HOP-92 NSCLC)	growth (NCI-H522 lung)	growth (A549/ATCC NSCLC)	growth (786-0 renal)	growth (COLO 205 colon)	growth (DU-145 prostate)	growth (K-562 leukemia)	growth (MALME-3M melanoma)	growth (MDA-MB-231 breast)	growth (RXF 393 renal)	growth (SF-268 CNS)	growth (SF-295 CNS) [%]	growth (SF-539 CNS)	growth (UACC-257 melanoma) [%]	growth (M14 melanoma)
Nc1nc2ccc(-c3nc4ccc5[nH]ncc5c4c4c3CCC4)cc2s1	24.2	22.7	25.8%	3.53% (active)	2.53% (active)	-4.3% (active)	-29.4% (active)	32.2%	25.6%	-2.69% (active)	16.5%	19.4%	-2.7% (active)	42.2%	-21.9% (active)	37.7%	13.6	3.96% (active)	36.9	29.1%
O=C(O)c1cccnc1Br	98.1	99.8	112%	96.2%	113%	115%	84.8%	101%	90.2%	115%	129%	109%	109%	107%	121%	110%	96.1	91.9%	106	99.7%
c1ccc(CSc2ncnc3nc[nH]c23)nc1	99.1	91.4	103%	92.2%	104%	135%	82.7%	106%	92.4%	121%	113%	96.7%	103%	97.6%	119%	109%	104	99.5%	120	101%
CCN(CC)CC#CCOC(=O)[C@]1(C)CCC[C@@]2(C)[C@H]1CC(C=O)=C1C=C(C(C)C)CC[C@@H]12	60.2	76	94.5%	74.8%	64%	44.8%	53.3%	62.4%	58.3%	44.5%	90.1%	20.7%	82.3%	76%	61.2%	75.8%	71.8	49.1%	85.4	56.4%
Cc1ccc2c(c1)C(=O)/C(=C/c1ccc(OCC(=O)c3ccccc3)cc1)O2	84.7	69.4	108%	87.5%	108%	66.8%	89.2%	81.6%	86.8%	107%	107%	106%	114%	84%	89%	101%	78.8	92.9%	90.1	95.8%
CNc1cc2nc3cc(NC)c(C)cc3cc2cc1C	13.3	26.4	12.5%	10.7%	-85.8% (active)	11.7%	-2.17% (active)	-4.57% (active)	12.9%	-39.1% (active)	18.5%	21.1%	41.3%	28.7%	11.9%	11.3%	10	10.4%	29.2	24.8%
Cc1ccc(-c2nc(/C=N/Nc3cc(C)nc4ccc(Br)cc34)c(C)o2)cc1	79.2	86.6	-36.8% (active)	97.7%	-81% (active)	18.9%	-67.1% (active)	-56.1% (active)	-67% (active)	-68.6% (active)	-33.3% (active)	-33.2% (active)	-82% (active)	-91.9% (active)	-94.1% (active)	-59.4% (active)	85.7	71.3%	97	-50.2% (active)
